# According to PubChem BioAssay (NCI):
# About 83,000 compounds went through this panel and 20% of them were active in at least one assay; those are over-represented in the sample as a whole.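 A percent growth of 40 corresponds to 60% growth inhibition; 0 means no net growth; -100 means all cells died. Active threshold: below 10.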 Unmarked numbers belong to inactive results. The source made the active and inactive calls.
# Experiments:
# Assay in all cases: NCI-60 one-dose screen, 48 h (100 = growth as untreated, 0 = no growth, -100 = all killed)
# [1] = test system: NCI-H23 lung; conditions: 10 µM unless noted
# [2] = test system: NCI-H226 lung; conditions: 10 µM unless noted
# [3] = test system: NCI-H322M lung; conditions: 10 µM unless noted
# [4] = test system: NCI-H460 lung; conditions: 10 µM unless noted
# [5] = test system: HOP-92 NSCLC; conditions: 10 µM
# [6] = test system: NCI-H522 lung; conditions: 10 µM
# [7] = test system: A549/ATCC NSCLC; conditions: 10 µM unless noted
# [8] = test system: 786-0 renal; conditions: 10 µM unless noted
# [9] = test system: COLO 205 colon; conditions: 10 µM unless noted
# [10] = test system: DU-145 prostate; conditions: 10 µM unless noted
# [11] = test system: K-562 leukemia; conditions: 10 µM unless noted
# [12] = test system: MALME-3M melanoma; conditions: 10 µM unless noted
# [13] = test system: MDA-MB-231 breast; conditions: 10 µM unless noted
# [14] = test system: RXF 393 renal; conditions: 10 µM unless noted
# [15] = test system: SF-268 CNS; conditions: 10 µM unless noted
# [16] = test system: SF-295 CNS; conditions: 10 µM unless noted
# [17] = test system: SF-539 CNS; conditions: 10 µM unless noted
# [18] = test system: UACC-257 melanoma; conditions: 10 µM unless noted
# [19] = test system: M14 melanoma; conditions: 10 µM unless noted
SMILES,growth [1],growth [2],growth [3] [%],growth [4],growth [5] [%],growth [6],growth [7],growth [8],growth [9],growth [10],growth [11],growth [12],growth [13],growth [14],growth [15],growth [16],growth [17],growth [18],growth [19]
O=C(O)CC1Cc2ccccc2C1C(=O)O (stereo unspecified),93.5%,102%,113,106%,108,95.9%,103%,105%,114%,106%,91.5%,103%,105%,105%,100%,100%,99.1%,107%,95.9%
O=C1/C(=C/c2ccc(Cl)cc2)CCC/C1=C\c1ccc(Cl)cc1,70.7%,104%,99.6,97.7%,74.4,83%,65.7%,91.3%,73.3%,91.7%,67.9%,90.5%,95.6%,56.4%,84.1%,94.5%,88.1%,81.5%,69.7%
O=C(N/N=C\c1ccc(Cl)cc1)C(=O)N/N=C\c1ccc(Cl)cc1,102%,110%,92.9,103%,92.3,101%,102%,91.2%,97%,123%,95.2%,89.6%,91.3%,118%,120%,96.8%,99.5%,108%,103%
COc1cc(N2C(=O)C=CC2=O)ccc1N1C(=O)C=CC1=O,105%,105%,116,104%,93.1,-59.8% (active),103%,107%,53%,114%,64.5%,97.3%,116%,110%,105%,99.9%,101%,104%,103%
NC(=O)c1c(Nc2ccccc2)nn2cc(-c3nc4ccccc4s3)c(N)nc12,95.2%,85.5%,103,98.6%,93.2,91.4%,105%,109%,106%,107%,93.1%,96%,84.7%,102%,95.6%,98.7%,95.3%,118%,93.5%
Clc1ccc(N/N=C(/c2ccccc2)c2ccccn2)nc1,29.7%,27.1%,39.8,28.8%,51,60.8%,32%,37.6%,25%,42%,15.5%,50.5%,30.7%,74.6%,37.8%,41.2%,41.3%,13.4%,28.9%
COC(=O)c1ccc2[nH]c(O)c(C(=Nc3ccc(N(C)C(=O)CN4CCN(C)CC4)cc3)c3ccc(C)cc3)c2c1,-9.95% (active),5.6% (active),19.8,-43.1% (active),38.7,-33.6% (active),-30.2% (active),-85.1% (active),-61.2% (active),-14.2% (active),-32.9% (active),-94.6% (active),-22.9% (active),-98.2% (active),5.16% (active),1.13% (active),-96.1% (active),-59.4% (active),-83.7% (active)
Cc1c(O)c(N=Nc2ccc(C(=O)O)c(O)c2)c2ccccc2c1O,92.3%,104%,105,96.7%,77.7,100%,78.9%,104%,119%,94.3%,60.6%,97.4%,86.4%,13.3%,119%,116%,81.7%,95.6%,53.4%
CCCC(=O)NNc1[nH]c(-c2cc(OC)c(OC)c(OC)c2)cc1C(=O)OCC,107%,103%,145,123%,84.8,105%,115%,92.5%,34.3%,94.5%,37.9%,,107%,105%,120%,95.3%,91.6%,106%,
CC(=O)OCC1O[C@@H](OC(C)=O)[C@@H](NC(=O)NS(=O)(=O)c2ccccc2)C(OC(C)=O)[C@@H]1OC(C)=O (stereo partly specified),113%,99.7%,98.7,117%,97.9,96%,106%,98.3%,120%,108%,94.6%,103%,105%,108%,100%,94.4%,97.2%,118%,108%
COc1ccc(Cn2cc3c(c2-c2ccc(O)cc2)CCc2cnoc2-3)cc1,20.5%,24.1%,18.8,1.39% (active),93.1,35.7%,32.3%,28.9%,-17.6% (active),20.2%,12%,,18%,6.55% (active),45.5%,-24.6% (active),-16.2% (active),70.8%,9.96% (active)
Nc1ccc(S(=O)(=O)c2ccc(NO)cc2)cc1,100%,118%,116,111%,108,79.4%,105%,99.1%,111%,89.4%,91.8%,144%,98.3%,53.7%,109%,106%,76.8%,106%,117%
c1ccc(-c2cn3ccnc3c(-c3ccc4ncn(C5CCCCC5)c4c3)n2)cc1,54.7%,66.1%,94.8,62.2%,46.3,41.9%,66.7%,63.2%,79.3%,70.7%,29.4%,,58.5%,55%,78.2%,60.2%,72.2%,94.8%,61.8%
COc1ccc(-c2cn3ccnc3c(-c3ccc4ncn(C5CCCCC5)c4c3)n2)cc1,37.9%,64.1%,68.5,8.91% (active),47.7,-20.9% (active),31.4%,16.8%,-8.01% (active),18.2%,7.96% (active),,28.9%,-8.48% (active),50.1%,7.49% (active),-43.4% (active),73.7%,10.8%
COc1cccc2c1nc1cccc(OC)c1[n+]2[O-],9.62% (active),71.2%,78.6,14.1%,31.4,20.2%,36.8%,32.5%,77.9%,13.8%,39.8%,16.4%,78.5%,-39.6% (active),36.9%,36.7%,25.2%,58.2%,-3.49% (active)
CC(=N\N=C(N)N)/C(=N/N=C(N)N)c1ccccc1,43.1%,91.4%,76.4,93.3%,95.2,94.4%,86.2%,101%,6.49% (active),51.7%,91.3%,99.2%,116%,104%,,99.1%,74.6%,93.2%,88.6%
Cc1nnc(-c2cc3c(ccc4ccccc43)oc2=O)c2cn(-c3ccc(Cl)cc3)nc12,86.9%,92%,98.8,94.5%,85.9,81.2%,95.2%,97.5%,111%,107%,80.6%,,77.5%,103%,87.3%,95.9%,114%,109%,98.1%
